The source made the active and inactive calls. The calls were made as follows: active = hit-call score of the fitted dose curve at least 0.9, where 1 is the maximum; inactive = score below 0.9.
Experiments:
[1] = ATG_GLI_CIS: Attagene CIS-FACTORIAL HepG2 Assay for human Zinc Finger Protein GLI1 (AID 2282945); settings: HepG2, Attagene cis-factorial reporter mRNA, GLI element; actives raise or lower the signal
Procedure, shortened: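 Transiently transfected HepG2 cells report endogenous transcription factor activity via cis-element-driven reporter units. After 24 h compound exposure, reporter mRNA was measured by RT-PCR with capillary electrophoresis; bidirectional fitting against DMSO baseline.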

[2] = ATG_GRE_CIS: Attagene CIS-FACTORIAL HepG2 Assay for human Glucocorticoid Response Elements (GRE) (AID 2282947); settings: HepG2 GRE cis-reporter, Attagene multiplex mRNA; actives raise or lower the signal
Procedure, shortened: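 Fluorescence intensity of reporter-specific cDNA fragments, separated by capillary electrophoresis, provides the signal. Constructs carry cis-regulating promoters in transiently transfected HepG2 liver cells; 24 h incubation; fitting is bidirectional against DMSO.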

[3] = ATG_ISRE_CIS: Attagene CIS-FACTORIAL HepG2 Assay for human Interferon Regulatory Factor 1 (IRF1) binding to an Interferon-Stimulated Response Element (ISRE) (AID 2282948); settings: HepG2 ISRE cis-reporter (Attagene), mRNA transcription readout; actives raise or lower the signal
Procedure, shortened: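 Read-out: fluorescent RT-PCR products resolved by capillary electrophoresis, reporting endogenous transcription factor activity via ISRE-driven reporter mRNA in transfected HepG2 cells dosed for 24 h; gain or loss fitted relative to DMSO.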

[4] = ATG_M_32_CIS: Attagene CIS-FACTORIAL HepG2 Assay for M32 Transcription Factor (Internal Marker) (AID 2282949); settings: HepG2 Attagene cis-factorial M32 reporter, mRNA; actives raise or lower the signal;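 also: background control marker of the multiplexed CIS panel rather than a real target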
Procedure, shortened: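 HepG2 transfectants (cis-regulated reporter transcription units) dosed 24 h. Reporter mRNA by RT-PCR plus CE, analysed as gain or loss relative to DMSO.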

[5] = ATG_M_06_CIS: Attagene CIS-FACTORIAL HepG2 Assay for M06 Transcription Factor (Internal Marker) (AID 2282950); settings: HepG2 Attagene CIS-FACTORIAL M06 internal marker reporter; actives raise or lower the signal
Procedure, shortened: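 Cells (HepG2, transiently carrying cis-driven reporter units) receive chemical for 24 h before RNA isolation. Reporter cDNA is PCR-amplified, FAM-labelled by primer extension, HpaI-digested and sized on a capillary analyser.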

[6] = target: Hepatocyte nuclear factor 6 (Homo sapiens) (UniProt Q9UBC0); assay: ATG_HNF6_CIS: Attagene CIS-FACTORIAL HepG2 Assay for human Hepatocyte Nuclear Factor 6 (HNF6) (AID 2282952); settings: HepG2 Attagene cis-factorial HNF6 reporter transcription; actives raise or lower the signal
Procedure, shortened: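 First, HepG2 cells were transfected with the multiplexed cis reporter library and dosed with chemical for 24 h. Next, RNA was reverse-transcribed, PCR-amplified and fluorescently labelled. Finally, HpaI-digested fragments were read by capillary electrophoresis.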

[7] = target: Heat shock factor protein 1 (Homo sapiens) (UniProt Q00613); assay: ATG_HSE_CIS: Attagene CIS-FACTORIAL HepG2 Assay for human Heat Shock Transcription Factor 1 (HSE) (AID 2282953); settings: HepG2 HSE cis-reporter, Attagene RNA transcription; actives raise or lower the signal
Procedure, shortened: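 Liver-derived HepG2 cells carry transiently introduced multiple reporter units governed by cis promoters. Reporter RNA measured 24 h post-dose through reverse transcription, PCR amplification, fluorescent labelling and capillary electrophoresis, normalised to DMSO.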

[8] = ATG_MRE_CIS: Attagene CIS-FACTORIAL HepG2 Assay for human Metal Responsive Element (MRE) (AID 2282954); settings: HepG2 MRE cis-reporter transcription, Attagene multiplex; actives raise or lower the signal
Procedure, shortened: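 Measured here is mRNA induction from an MRE cis-element reporter in HepG2 after 24 h, quantified by fluorescence of labelled RT-PCR products on capillary electrophoresis; gain- and loss-of-signal fits use DMSO as baseline.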

[9] = ATG_PBREM_CIS: Attagene CIS-FACTORIAL HepG2 Assay for human Phenobarbital-responsive Enhancer Module (PBREM) (AID 2282955); settings: HepG2 PBREM cis-reporter, Attagene multiplexed transcription; actives raise or lower the signal
Procedure, shortened: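 HepG2 cells transiently transfected with multiple cis-regulated reporter transcription units; endogenous factor activity at the PBREM element measured as reporter mRNA 24 h after dosing, via RT-PCR and capillary electrophoresis of fluorescent fragments; bidirectional fitting versus DMSO.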

[10] = target: Paired box protein Pax-6 (Homo sapiens) (UniProt P26367); assay: ATG_Pax6_CIS: Attagene CIS-FACTORIAL HepG2 Assay for human Paired Box 6 (PAX6) (AID 2282956); settings: HepG2 CIS-FACTORIAL PAX6 reporter transcription, RNA readout; actives raise or lower the signal
Procedure, shortened: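 Readout: reporter transcript fluorescence after RT-PCR and capillary electrophoresis. Cells: HepG2, transiently transfected with cis-regulated MRTUs. Exposure 24 h. Gain or loss of signal fitted bidirectionally relative to DMSO.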

[11] = ATG_PXRE_CIS: Attagene CIS-FACTORIAL HepG2 Assay for human Pregnane X Receptor Element (PXRE) (AID 2282957); settings: HepG2 Attagene CIS-FACTORIAL PXRE reporter, mRNA; actives raise or lower the signal
Procedure, shortened: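 After a 24 h chemical incubation, total RNA from transfected HepG2 cells was reverse-transcribed and reporter cDNA amplified, FAM-labeled, HpaI-digested and sized by capillary electrophoresis. DMSO served as baseline for bidirectional curve fitting.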

[12] = ATG_PPRE_CIS: Attagene CIS-FACTORIAL HepG2 Assay for human Peroxisome Proliferator-activated Response Element (PPRE) (AID 2282958); settings: HepG2 PPRE cis-element reporter, Attagene transcription factor profiling; actives raise or lower the signal
Procedure, shortened: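 HepG2 cells transiently transfected with multiplexed cis-element reporter units measure endogenous transcription factor activity. After 24 h compound exposure, reporter mRNA is quantified by RT-PCR, 6-FAM labeling, HpaI digestion and capillary electrophoresis; bidirectional fits are made against DMSO baseline.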

[13] = ATG_RORE_CIS: Attagene CIS-FACTORIAL HepG2 Assay for human RAR-related Orphan Receptor Element (RORE) (AID 2282959); settings: HepG2 Attagene cis-factorial RORE reporter, mRNA; actives raise or lower the signal
Procedure, shortened: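 HepG2 cells transiently transfected with multiple cis-element reporter transcription units, exposed to chemical for 24 h. Reporter mRNA quantified by RT-PCR, 6-FAM primer-extension labeling, HpaI digestion and capillary electrophoresis; bidirectional fit versus DMSO baseline.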

[14] = ATG_Sox_CIS: Attagene CIS-FACTORIAL HepG2 Assay for human SRY-box transcription factor (SOX) (AID 2282960); settings: HepG2 Attagene cis-factorial SOX reporter, mRNA; actives raise or lower the signal
Procedure, shortened: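 HepG2 cells transiently transfected with cis-element-driven multiple reporter transcription units, dosed 24 h; reporter mRNA measured by RT-PCR, FAM labelling, HpaI digestion and capillary electrophoresis. Bidirectional fit versus DMSO baseline.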

[15] = target: Transcription factor Sp1 (Homo sapiens) (UniProt P08047); assay: ATG_Sp1_CIS: Attagene CIS-FACTORIAL HepG2 Assay for human Specificity Protein 1 (Sp1) (AID 2282961); settings: HepG2 Sp1 cis-reporter transcription, actives raise or lower the signal
Procedure, shortened: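 HepG2 cells transiently transfected with multiple reporter transcription units driven by cis-regulatory elements; Sp1-responsive reporter mRNA measured 24 h after dosing by RT-PCR and capillary electrophoresis fluorescence, fitted bidirectionally against DMSO baseline.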

[16] = ATG_SREBP_CIS: Attagene CIS-FACTORIAL HepG2 Assay for human Sterol Regulatory Element Binding (SREBP) (AID 2282962); settings: HepG2 Attagene cis-factorial SREBP reporter, mRNA; actives raise or lower the signal
Procedure, shortened: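 Readout: fluorescent reporter-transcript peaks resolved by capillary electrophoresis after RT-PCR. Cells were human HepG2 carrying transfected cis-promoter reporter constructs, dosed for 24 h. Gain or loss of signal was fitted against DMSO controls.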

[17] = target: Signal transducer and activator of transcription 3 (Homo sapiens) (UniProt P40763); assay: ATG_STAT3_CIS: Attagene CIS-FACTORIAL HepG2 Assay for human Signal Transducer and Activator of Transcription 3 (STAT3) (AID 2282963); settings: HepG2, Attagene cis-factorial STAT3 reporter transcription; actives raise or lower the signal
Procedure, shortened: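 Fluorescence intensity of 6-FAM-labelled reporter fragments, separated by capillary electrophoresis after RT-PCR, gave the signal. Cells were HepG2 transfected with cis-element reporter units and treated 24 h; fitting was bidirectional relative to DMSO.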

[18] = ATG_TA_CIS: Attagene CIS-FACTORIAL HepG2 Assay for human TA Basal Promoter (AID 2282964); settings: HepG2 Attagene CIS-factorial TA basal promoter reporter; actives raise or lower the signal
Procedure, shortened: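 Background internal-marker endpoint from a 52-component HepG2 cis-reporter panel. Cells treated 24 h; reporter transcripts quantified via RT-PCR and CE fluorescence against DMSO baseline.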

[19] = target: Hypoxia-inducible factor 1-alpha (Homo sapiens) (UniProt Q16665); assay: ATG_HIF1a_CIS: Attagene CIS-FACTORIAL HepG2 Assay for human Hypoxia Inducible Factor 1 (HIF1A) (AID 2282951); settings: HepG2 Attagene cis-factorial HIF1a reporter transcription; actives raise or lower the signal
Procedure, shortened: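 HepG2 cells transiently transfected with multiplexed cis-promoter reporter units; reporter mRNA read 24 h after dosing by RT-PCR, 6-FAM primer-extension labelling, HpaI digestion and capillary electrophoresis. Bidirectional fit versus DMSO baseline.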

Measured: outcome

Sequence of Paired box protein Pax-6 (Homo sapiens) (P26367 whole entry, looked up): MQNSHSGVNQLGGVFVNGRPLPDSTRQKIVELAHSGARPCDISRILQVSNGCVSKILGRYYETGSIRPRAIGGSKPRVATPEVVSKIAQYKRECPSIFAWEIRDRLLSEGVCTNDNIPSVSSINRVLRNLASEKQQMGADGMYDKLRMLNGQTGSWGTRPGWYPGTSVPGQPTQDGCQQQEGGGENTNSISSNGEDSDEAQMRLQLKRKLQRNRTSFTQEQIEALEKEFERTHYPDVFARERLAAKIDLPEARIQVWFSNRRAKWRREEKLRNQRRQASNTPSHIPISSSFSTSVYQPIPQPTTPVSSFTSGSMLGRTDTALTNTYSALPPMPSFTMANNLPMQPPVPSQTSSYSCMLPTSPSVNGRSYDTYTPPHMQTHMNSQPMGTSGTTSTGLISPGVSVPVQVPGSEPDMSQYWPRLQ
Sequence of Signal transducer and activator of transcription 3 (Homo sapiens) (P40763 whole entry, looked up, the tested form may be a part): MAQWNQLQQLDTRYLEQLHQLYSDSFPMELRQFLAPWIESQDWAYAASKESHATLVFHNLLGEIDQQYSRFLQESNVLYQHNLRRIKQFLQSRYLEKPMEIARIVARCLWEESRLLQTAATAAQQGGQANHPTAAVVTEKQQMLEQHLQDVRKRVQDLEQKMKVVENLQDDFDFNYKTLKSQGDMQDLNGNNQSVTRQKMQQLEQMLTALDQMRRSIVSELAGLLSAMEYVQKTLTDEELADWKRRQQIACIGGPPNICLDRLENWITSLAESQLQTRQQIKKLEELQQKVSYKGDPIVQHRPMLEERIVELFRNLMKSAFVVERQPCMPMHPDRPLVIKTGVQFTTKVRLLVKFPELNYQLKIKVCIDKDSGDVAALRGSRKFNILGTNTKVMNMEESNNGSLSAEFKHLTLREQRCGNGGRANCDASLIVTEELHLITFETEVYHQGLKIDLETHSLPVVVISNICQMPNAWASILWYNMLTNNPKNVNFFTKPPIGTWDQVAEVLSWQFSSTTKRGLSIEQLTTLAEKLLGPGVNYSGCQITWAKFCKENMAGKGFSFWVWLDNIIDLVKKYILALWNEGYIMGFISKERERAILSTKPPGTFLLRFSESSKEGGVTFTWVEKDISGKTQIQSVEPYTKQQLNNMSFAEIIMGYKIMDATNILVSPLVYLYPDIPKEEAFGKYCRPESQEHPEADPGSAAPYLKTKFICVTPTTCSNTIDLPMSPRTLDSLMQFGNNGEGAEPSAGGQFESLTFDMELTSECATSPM
Sequence of Transcription factor Sp1 (Homo sapiens) (P08047 whole entry, looked up): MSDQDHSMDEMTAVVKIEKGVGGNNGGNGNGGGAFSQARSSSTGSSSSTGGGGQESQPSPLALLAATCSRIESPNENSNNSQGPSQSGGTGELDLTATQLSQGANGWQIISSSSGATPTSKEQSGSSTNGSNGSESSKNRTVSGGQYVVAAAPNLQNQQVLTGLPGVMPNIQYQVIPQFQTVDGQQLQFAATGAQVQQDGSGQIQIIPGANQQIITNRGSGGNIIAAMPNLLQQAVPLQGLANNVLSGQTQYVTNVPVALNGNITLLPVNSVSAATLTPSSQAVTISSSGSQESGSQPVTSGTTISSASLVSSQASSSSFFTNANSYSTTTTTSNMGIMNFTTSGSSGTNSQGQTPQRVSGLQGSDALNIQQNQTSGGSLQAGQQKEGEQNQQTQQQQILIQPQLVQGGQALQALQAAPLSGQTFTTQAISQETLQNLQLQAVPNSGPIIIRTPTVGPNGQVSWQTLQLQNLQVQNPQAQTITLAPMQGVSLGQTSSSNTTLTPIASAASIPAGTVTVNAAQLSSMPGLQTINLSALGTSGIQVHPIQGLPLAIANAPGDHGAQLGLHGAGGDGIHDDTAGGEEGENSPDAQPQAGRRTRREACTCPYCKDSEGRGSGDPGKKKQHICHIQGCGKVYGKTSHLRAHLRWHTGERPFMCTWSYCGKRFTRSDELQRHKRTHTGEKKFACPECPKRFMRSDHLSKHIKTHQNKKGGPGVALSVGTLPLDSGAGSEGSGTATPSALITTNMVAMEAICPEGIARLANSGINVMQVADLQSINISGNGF
Sequence of Hepatocyte nuclear factor 6 (Homo sapiens) (Q9UBC0 whole entry, looked up, the tested form may be a part): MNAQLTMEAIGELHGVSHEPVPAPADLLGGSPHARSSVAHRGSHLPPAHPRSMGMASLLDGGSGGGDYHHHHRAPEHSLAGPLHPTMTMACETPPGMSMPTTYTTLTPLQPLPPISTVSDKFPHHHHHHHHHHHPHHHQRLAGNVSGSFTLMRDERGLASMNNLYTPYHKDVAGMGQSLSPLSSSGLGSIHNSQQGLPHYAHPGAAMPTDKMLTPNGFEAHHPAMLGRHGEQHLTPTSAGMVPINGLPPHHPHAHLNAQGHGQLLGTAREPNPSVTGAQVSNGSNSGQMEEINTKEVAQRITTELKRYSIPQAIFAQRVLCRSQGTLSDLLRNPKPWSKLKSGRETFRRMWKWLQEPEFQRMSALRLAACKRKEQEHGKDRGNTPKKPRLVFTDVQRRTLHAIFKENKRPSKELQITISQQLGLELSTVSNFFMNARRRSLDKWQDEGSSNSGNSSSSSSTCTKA
Sequence of Heat shock factor protein 1 (Homo sapiens) (Q00613 whole entry, looked up): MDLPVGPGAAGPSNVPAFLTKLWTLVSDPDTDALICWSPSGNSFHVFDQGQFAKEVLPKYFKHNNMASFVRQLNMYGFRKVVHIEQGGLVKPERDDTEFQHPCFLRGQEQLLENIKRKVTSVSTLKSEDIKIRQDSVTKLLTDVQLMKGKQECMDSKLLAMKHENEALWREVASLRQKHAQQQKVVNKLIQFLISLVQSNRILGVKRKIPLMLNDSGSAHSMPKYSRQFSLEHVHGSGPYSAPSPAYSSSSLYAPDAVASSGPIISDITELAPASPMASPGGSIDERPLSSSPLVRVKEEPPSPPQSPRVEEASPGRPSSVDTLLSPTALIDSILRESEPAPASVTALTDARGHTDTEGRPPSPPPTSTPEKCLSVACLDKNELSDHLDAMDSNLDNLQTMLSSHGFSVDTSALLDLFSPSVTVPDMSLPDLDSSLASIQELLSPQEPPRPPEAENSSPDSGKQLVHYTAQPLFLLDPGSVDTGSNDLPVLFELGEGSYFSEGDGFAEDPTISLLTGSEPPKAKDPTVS
Sequence of Hypoxia-inducible factor 1-alpha (Homo sapiens) (Q16665 whole entry, looked up): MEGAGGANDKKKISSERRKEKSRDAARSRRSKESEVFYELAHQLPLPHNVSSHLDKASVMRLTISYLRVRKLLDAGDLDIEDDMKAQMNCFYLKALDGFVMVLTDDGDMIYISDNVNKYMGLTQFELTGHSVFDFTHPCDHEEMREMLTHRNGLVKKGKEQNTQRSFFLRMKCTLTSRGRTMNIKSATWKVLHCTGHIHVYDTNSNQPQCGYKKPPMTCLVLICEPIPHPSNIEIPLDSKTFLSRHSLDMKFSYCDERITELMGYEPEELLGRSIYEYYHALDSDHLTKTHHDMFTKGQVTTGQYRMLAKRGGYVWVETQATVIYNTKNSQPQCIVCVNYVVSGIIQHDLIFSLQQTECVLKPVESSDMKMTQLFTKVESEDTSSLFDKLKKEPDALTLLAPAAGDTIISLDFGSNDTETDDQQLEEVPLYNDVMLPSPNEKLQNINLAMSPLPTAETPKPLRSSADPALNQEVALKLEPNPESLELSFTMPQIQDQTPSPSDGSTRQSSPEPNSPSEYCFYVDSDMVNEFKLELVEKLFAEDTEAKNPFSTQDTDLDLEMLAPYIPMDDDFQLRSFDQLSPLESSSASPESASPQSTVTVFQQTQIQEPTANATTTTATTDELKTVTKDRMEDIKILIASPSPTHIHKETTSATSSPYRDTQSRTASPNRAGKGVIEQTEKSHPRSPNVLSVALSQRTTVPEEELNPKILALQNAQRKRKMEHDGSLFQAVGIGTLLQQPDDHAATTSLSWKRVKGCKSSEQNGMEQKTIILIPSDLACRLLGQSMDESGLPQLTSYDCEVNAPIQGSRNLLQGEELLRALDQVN

CC(C)N(c1ccccc1)C(C)C
not listed: [19]
inactive: all other assays above

CC(C)Cc1ccccc1
not listed: [9] | [10] | [13]
inactive: all other assays above

CC(=O)c1ccc(C)cc1
not listed: [6]
inactive: all other assays above

C=C1CC[C@H]2O[C@]2(C)CC[C@@H]2[C@@H]1CC2(C)C
not listed: [18] | [19]
inactive: all other assays above

Source: PubChem BioAssay (EPA / NIEHS)
